Potency data for 7 compounds are collected here from PubChem BioAssay (Tox21).

Molecules are shown by their SMILES. Values without a mark were called inactive. Results filed as inconclusive are left out. Calls of active or inactive are those of the source. Unless noted, calls come from the whole dose curve.

Test [1] is described as follows: Nuclear factor erythroid 2-related factor 2/antioxidant responsive element (Nrf2/ARE) small molecule agonists: qHTS cell viability counter screen in human keratinocytes (AID 1919968; active = well fitted curve in the direction sought with a large enough effect in the repeat runs; an effect the other way counts as inactive or inconclusive; note: nearly all actives have a fitted effect of over 55% in size). The gist of the method:
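Viability counter-screen: KeratinoSens reporter cells, DMSO-delivered compounds, 23 h at 37 C, CellTiter-Fluor fluorescence.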

A short description of test [2]: Nuclear factor erythroid 2-related factor 2/antioxidant responsive element (Nrf2/ARE) small molecule agonists: luciferase reporter gene qHTS assay in human keratinocytes (AID 1919969). Note: nearly all actives have a fitted effect of over 35% in size. Note: potency is the fitted concentration of half-maximal effect. For orientation: In a reporter assay the amount or activity of a reporter protein is the signal.
Test [3] has as its target Gonadotropin-releasing hormone receptor (Homo sapiens) (UniProt P30968). Briefly: Human gonadotropin-releasing hormone receptor (GnRHR) small molecule agonists, calcium flux assay in GnRHR-HEK293 cells (AID 1920063). Note: nearly all actives have a fitted effect of over 35% in size. The gist of the method:
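Tox21-format agonist screen using human GnRHR-expressing HEK293 cells and a fluorescent calcium dye; kinetic 3-min fluorescence reading after compound addition, 15-point concentration series run in triplicate.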
In general terms: A change in cytosolic calcium serves as a functional read-out for many receptors and channels.

The target in test [4] is KiSS-1 receptor (Homo sapiens) (UniProt Q969F8). Kind of test: Human kisspeptin (KISS1R) small molecule agonists, calcium flux assay in KISS1R-HEK293 cells (AID 1920064; active = well fitted curve in the direction sought with a large enough effect in the repeat runs; an effect the other way counts as inactive or inconclusive). The essentials:
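Intracellular calcium mobilization in KISS1R-HEK293 cells was recorded by fluorescence (Ex/Em 480/540) for 3 min following compound addition to cells pre-loaded 1 h with calcium dye.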

Test [5] is described as follows: G protein-coupled receptor (GPCR) small molecule agonists, calcium flux assay: HEK293 wild type cell line counter screen (AID 1920065). The gist of the method: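 In this agonist-mode screen, ATP is the positive control and DMSO the vehicle. Cells grow 18 h before a 1 h dye incubation at 37 C; signal is taken at Ex/Em 480/540 over 3 min.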
Test [6] can be described thus: p53 small molecule agonists, cell-based qHTS assay with human liver microsomes (AID 1963577).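 Note: p53 response element beta-lactamase reporter cells with liver microsomes plus NADPH.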 The gist of the method:
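16 h, 37 C exposure of p53RE-bla cells to compounds with human liver microsomes and NADPH (0.5 mg/mL final each); detection via LiveBLAzer mixture, 2 h dark at room temperature.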
(Quantitative high-throughput screening tests each substance at several concentrations.)

Test [7] is described as follows: p53 small molecule agonists, cell-based qHTS assay with rat liver microsomes (AID 1963578). The gist of the method:
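With rat liver microsomes and NADPH present (0.5 mg/mL final each), p53RE-bla cells are treated with compound for 16 h at 37 C. LiveBLAzer detection mixture is then applied for 2 h at room temperature in the dark.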

The nature of test [8]: p53 small molecule agonists, cell-based qHTS assay with human liver microsomes: qHTS cell viability counter screen (AID 1963579). Note: nearly all actives have a fitted effect of over 45% in size. The gist of the method: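 In this multiplexed counter screen, the reporter plates were subsequently treated with CellTiter-Glo so that cell viability, reflected by luminescence, could be recorded for p53RE-bla cells dosed 16 h with compounds under microsomal activation (HLM and NADPH).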

A short description of test [9]: p53 small molecule agonists, cell-based qHTS assay with rat liver microsomes: qHTS cell viability counter screen (AID 1963580). Note: nearly all actives have a fitted effect of over 45% in size. The essentials: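 Viability is assessed in parallel with the p53 reporter read: HCT-116 p53RE-bla cells receive compounds plus rat microsomes and NADPH (0.5 mg/mL final apiece), incubate 16 h at 37 C, and then CellTiter-Glo luminescence is recorded.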

A short description of test [10]: p53 small molecule agonists, cell-based qHTS assay: qHTS cell viability counter screen (AID 1963581). Note: nearly all actives have a fitted effect of over 45% in size. The essentials: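 Compounds are pinned onto HCT-116 p53RE-bla cells and left 16 h at 37 C. Following the reporter FRET read, ATP is quantified by CellTiter-Glo luminescence after 30 min at room temperature.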
Test [11] can be described thus: p53 small molecule agonists, cell-based qHTS assay (AID 1963582; active = well fitted activation curve with a large enough effect in the signal ratio in the repeat runs, not every such curve was filed as active; the % refers to the signal ratio). The gist of the method: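 Agonist activity was scored from beta-lactamase FRET fluorescence in p53RE-bla cells treated 16 h at 37 C with compounds in DMSO, substrate incubation being 2 h at room temperature.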
The target in test [12] is 5-hydroxytryptamine receptor 2A (Homo sapiens) (UniProt P28223). Briefly: 5-hydroxytryptamine receptor 2A (HTR2A) small molecule antagonists, cell-based qHTS assay (AID 1963586). Note: nearly all actives have a fitted effect of over 45% in size. The essentials:
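Antagonist-mode intracellular calcium assay: DOI (4 nM) added after 5 min compound pre-incubation at room temperature to dye-loaded HTR2A-CHO cells. Fluorescence followed for 3 min, sampled every second.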

Test [13] shares this target. Kind of test: 5-hydroxytryptamine receptor 2A (HTR2A) small molecule agonists, cell-based qHTS assay (AID 1963587). Note: nearly all actives have a fitted effect of over 30% in size. The gist of the method: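 CHO cells stably expressing human HTR2A, plated 18 h, loaded with calcium dye 1 h at 37 C. Agonist mode: compounds added and intracellular calcium fluorescence recorded kinetically for 2 min at 1 sec intervals.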
Test [14] addresses Muscarinic acetylcholine receptor M1 (Homo sapiens) (UniProt P11229). Kind of test: Cholinergic receptor muscarinic 1 (CHRM1) small molecule antagonists, cell-based qHTS assay (AID 1963588). Note: nearly all actives have a fitted effect of over 40% in size. The gist of the method: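 CHRM1-CHO calcium-flux assay, antagonist mode. Cells were seeded 18 h, dye-loaded 1 h at 37 C and given compound for 5 min at RT, then acetylcholine was added at 50nM. FDSS fluorescence was read 3 min; 15 concentrations, three runs.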

Test [15] shares this target. Kind of test: Cholinergic receptor muscarinic 1 (CHRM1) small molecule agonists, cell-based qHTS assay (AID 1963589). Note: nearly all actives have a fitted effect of over 35% in size. The gist of the method:
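Stable CHRM1-CHO cells (human receptor) were incubated 18 h, dye-loaded for 1 h at 37 C and exposed to test compounds for agonist activity, with calcium-dependent fluorescence followed kinetically.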

Test [16] is described as follows: cAMP Responsive Elements (CRE) small molecule antagonists, cell-based qHTS assay (AID 1963591; active = well fitted inhibition curve with a large enough effect in the signal ratio in the repeat runs, not every such curve was filed as active; the % refers to the signal ratio). The essentials: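 qHTS in CRE-bla HEK 293T cells: compound in DMSO, then 0.25 uM NKH477 (final), 3 h at 37 °C/5% CO2; beta-lactamase FRET read-out after 2 h substrate incubation.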
Test [17] addresses Beta-2 adrenergic receptor (Homo sapiens) (UniProt P07550). Briefly: Adrenergic beta2 receptor (ADRB2) small molecule antagonists, cell-based qHTS assay (AID 1963592). Note: series mostly up to about 92 µM; nearly all actives have a fitted effect of over 50% in size. The essentials:
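Cells (CHO, stable ADRB2 overexpression) incubated 18-20hr at 37C; compounds added from DMSO; agonist mix (1nM isoproterenol, 100uM IBMX, 25uM Ro-20-1724) added; 0.5hr RT; d2-cAMP and anti-cAMP-cryptate added; 1hr RT; 665/615 nm read.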

Test [18] concerns the target D(2) dopamine receptor (Homo sapiens) (UniProt P14416). Briefly: Dopamine D2 receptor (DRD2) small molecule antagonists, cell-based qHTS assay (AID 1963595; active = well fitted inhibition curve with a large enough effect in the signal ratio in the repeat runs, with a control signal flat; the % refers to the signal ratio). The gist of the method:
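Cells were plated and grown for 24 h at 37 °C. Ro20-1724 (0.1 mM final) went in first, then compound for 10 min. NKH477 (200 nM) with quinpirole (12 nM) followed for 30 min at RT, then HTRF detection reagents for 1 h.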

Test [19] shares this target. Kind of test: Dopamine D2 receptor (DRD2) small molecule agonists, cell-based qHTS assay (AID 1963594). Note: nearly all actives have a fitted effect of over 35% in size. The essentials:
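HEK293 cells stably expressing human DRD2, pre-treated with PDE inhibitor Ro20-1724 (0.1 mM final) and compound 10 min at room temperature, then stimulated with NKH477 (200nM […]) for 30 min. cAMP read by HTRF (665/620 nm).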

Test [20] can be described thus: cAMP Responsive Elements (CRE) small molecule agonists, cell-based qHTS assay (AID 1963590). The essentials: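 FRET-based beta-lactamase readout (LiveBLAzer B/G, 2 h RT) quantified CRE activation in HEK 293T CRE-bla cells after 3 h treatment with DMSO-dissolved compounds.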

Sequence of 5-hydroxytryptamine receptor 2A (Homo sapiens) (P28223 whole entry, looked up): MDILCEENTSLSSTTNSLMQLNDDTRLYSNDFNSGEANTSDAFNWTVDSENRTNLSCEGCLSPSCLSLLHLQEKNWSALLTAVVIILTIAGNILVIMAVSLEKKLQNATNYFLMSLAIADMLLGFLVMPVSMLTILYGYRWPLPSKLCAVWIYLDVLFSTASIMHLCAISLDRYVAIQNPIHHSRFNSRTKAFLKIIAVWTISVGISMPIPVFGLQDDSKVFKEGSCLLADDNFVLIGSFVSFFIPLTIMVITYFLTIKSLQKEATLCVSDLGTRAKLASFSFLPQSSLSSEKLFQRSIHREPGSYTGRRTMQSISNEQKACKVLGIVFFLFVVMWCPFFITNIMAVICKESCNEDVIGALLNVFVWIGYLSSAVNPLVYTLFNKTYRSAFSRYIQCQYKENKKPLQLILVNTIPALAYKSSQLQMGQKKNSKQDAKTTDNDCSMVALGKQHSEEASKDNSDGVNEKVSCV
Sequence of KiSS-1 receptor (Homo sapiens) (Q969F8 whole entry, looked up): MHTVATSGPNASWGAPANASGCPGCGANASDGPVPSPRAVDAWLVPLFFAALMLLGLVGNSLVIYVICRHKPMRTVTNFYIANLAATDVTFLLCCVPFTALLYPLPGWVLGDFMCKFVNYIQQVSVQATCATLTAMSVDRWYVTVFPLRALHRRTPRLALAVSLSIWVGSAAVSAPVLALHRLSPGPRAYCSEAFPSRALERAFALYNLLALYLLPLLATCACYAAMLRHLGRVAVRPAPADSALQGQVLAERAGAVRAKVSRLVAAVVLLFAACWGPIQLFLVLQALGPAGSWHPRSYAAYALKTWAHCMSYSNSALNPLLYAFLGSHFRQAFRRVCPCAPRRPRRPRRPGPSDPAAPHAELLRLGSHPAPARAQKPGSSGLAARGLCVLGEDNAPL
Sequence of Beta-2 adrenergic receptor (Homo sapiens) (P07550 whole entry, looked up): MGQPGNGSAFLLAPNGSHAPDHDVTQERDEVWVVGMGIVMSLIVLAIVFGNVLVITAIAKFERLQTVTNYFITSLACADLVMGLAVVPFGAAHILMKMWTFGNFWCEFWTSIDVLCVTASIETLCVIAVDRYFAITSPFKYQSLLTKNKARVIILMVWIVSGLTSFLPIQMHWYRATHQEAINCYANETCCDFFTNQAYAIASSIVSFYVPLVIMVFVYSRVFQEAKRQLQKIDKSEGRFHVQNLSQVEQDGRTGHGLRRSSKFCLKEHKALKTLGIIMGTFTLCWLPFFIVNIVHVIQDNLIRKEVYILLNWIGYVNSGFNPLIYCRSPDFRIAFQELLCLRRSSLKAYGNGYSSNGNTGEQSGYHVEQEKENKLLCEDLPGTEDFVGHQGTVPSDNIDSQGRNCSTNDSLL
Sequence of Gonadotropin-releasing hormone receptor (Homo sapiens) (P30968 whole entry, looked up): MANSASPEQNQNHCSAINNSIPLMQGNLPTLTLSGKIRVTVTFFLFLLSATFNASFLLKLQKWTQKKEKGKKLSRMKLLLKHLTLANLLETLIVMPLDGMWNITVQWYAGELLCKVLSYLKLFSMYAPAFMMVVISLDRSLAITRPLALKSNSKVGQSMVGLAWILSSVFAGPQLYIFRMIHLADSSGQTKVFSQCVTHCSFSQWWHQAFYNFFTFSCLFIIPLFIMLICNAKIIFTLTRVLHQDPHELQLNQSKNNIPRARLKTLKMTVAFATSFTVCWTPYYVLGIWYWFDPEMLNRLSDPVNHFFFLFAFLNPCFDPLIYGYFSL
Sequence of D(2) dopamine receptor (Homo sapiens) (P14416 whole entry, looked up): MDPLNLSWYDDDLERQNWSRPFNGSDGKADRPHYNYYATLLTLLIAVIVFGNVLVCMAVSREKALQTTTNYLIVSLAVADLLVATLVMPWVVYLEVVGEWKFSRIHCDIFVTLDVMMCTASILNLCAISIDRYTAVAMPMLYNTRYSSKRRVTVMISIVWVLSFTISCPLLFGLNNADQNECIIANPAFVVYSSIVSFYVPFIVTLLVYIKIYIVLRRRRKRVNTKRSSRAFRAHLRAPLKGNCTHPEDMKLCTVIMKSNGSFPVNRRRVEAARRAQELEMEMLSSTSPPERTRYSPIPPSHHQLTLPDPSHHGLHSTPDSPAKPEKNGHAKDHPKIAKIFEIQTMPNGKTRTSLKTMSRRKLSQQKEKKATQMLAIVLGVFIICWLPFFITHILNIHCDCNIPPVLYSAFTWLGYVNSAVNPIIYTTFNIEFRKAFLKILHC
Sequence of Muscarinic acetylcholine receptor M1 (Homo sapiens) (P11229 whole entry, looked up): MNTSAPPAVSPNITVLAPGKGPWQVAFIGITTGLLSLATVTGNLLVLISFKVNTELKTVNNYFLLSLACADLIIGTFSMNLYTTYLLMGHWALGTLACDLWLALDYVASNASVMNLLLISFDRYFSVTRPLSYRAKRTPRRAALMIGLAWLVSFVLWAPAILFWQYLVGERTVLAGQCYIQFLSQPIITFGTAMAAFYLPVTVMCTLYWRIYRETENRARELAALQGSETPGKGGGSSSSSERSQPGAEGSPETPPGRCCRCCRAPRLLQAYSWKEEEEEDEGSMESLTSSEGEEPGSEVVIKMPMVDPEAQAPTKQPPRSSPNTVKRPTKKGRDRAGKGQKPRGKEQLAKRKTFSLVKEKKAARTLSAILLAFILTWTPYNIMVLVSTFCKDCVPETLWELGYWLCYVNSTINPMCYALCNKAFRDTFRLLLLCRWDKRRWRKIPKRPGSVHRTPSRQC

On to `CCCC[P+](CC)(CCCC)CCCC` (tested in a mixture with another compound), for which the Potency entry in test [1], in test [2], in test [3], in test [4], in [5] and in [6] was “inactive” in each case. Also, the Potency result in [7], in [8], in test [9], in test [10], in [11] and in test [12] was “inactive” throughout. For the same compound, the Potency entry in test [13], in test [14], in [15], in [16], in test [17] and in test [18] was “inactive” in each case.

As to `C=C1C[C@@H]2[C@H](CC[C@]3(C)C(=O)CC[C@@H]23)[C@@]2(C)C=CC(=O)C=C12`, the Potency entry in test [1], in [3], in test [4], in test [5], in test [6] and in test [7] was “inactive” in each case. For the same compound, the Potency entry in test [8], in test [9], in [10], in test [11], in [12] and in test [13] was “inactive” in each case. The Potency entry in test [15], in [19] and in test [18] was “inactive” each time. Moreover, the Potency in [2] was 29.8 µM (active).

On to `Oc1cccc(Cl)c1Cl`, for which the Potency result in test [1], in [2], in test [3], in test [4], in test [5] and in test [6] was “inactive” each time. Besides, the Potency entry in test [7], in test [8], in test [9], in test [10], in [11] and in test [12] was “inactive” throughout. Also, the Potency result in test [13], in test [14], in [15], in test [20], in test [17] and in [19] was “inactive” in each case. Moreover, the Potency result in [18] was “inactive”.

As for `CCC(COC(=O)c1cc(OC)c(OC)c(OC)c1)(c1ccccc1)N(C)C` (stereo not given), the Potency result in test [1], in test [2], in [3], in [4], in [5] and in [6] was “inactive” each time. Also, the Potency entry in [7], in test [8], in test [9], in [10], in test [11] and in test [12] was “inactive” in each case. Further, the Potency result in test [13], in test [14], in test [15], in test [17] and in test [19] was “inactive” throughout.

`COC(=O)COc1ccc(Cl)cc1Cl`: the Potency entry in test [1], in test [2], in [3], in test [4], in test [5] and in [6] was “inactive” throughout. The Potency result in test [7], in test [8], in test [9], in [10], in test [11] and in test [12] was “inactive” each time. The Potency result in test [13], in test [14], in test [15], in test [17], in [19] and in [18] was “inactive” each time.

`CN1[C@@H]2CC[C@H]1CC(OC(=O)c1cc(Cl)cc(Cl)c1)C2` (stereo not given in full): the Potency result in test [1], in test [2], in test [3], in test [4], in test [5] and in test [6] was “inactive” each time. In addition, the Potency result in test [7], in test [8], in test [9], in test [10], in test [11] and in test [12] was “inactive” throughout. Besides, the Potency entry in test [13], in [15], in [16], in test [17], in test [19] and in test [18] was “inactive” throughout.

On to `CC(Oc1cccc(Cl)c1)C(=O)O` (stereo not given), for which the Potency entry in test [1], in [2], in test [3], in [4], in [5] and in test [6] was “inactive” in each case. Moreover, the Potency result in test [7], in test [8], in [9], in [10], in test [11] and in test [12] was “inactive” each time. In addition, the Potency result in [13], in test [14], in test [15], in test [16], in test [17] and in [19] was “inactive” each time. In test [18], the Potency result was “inactive”.
